# KB-V1 MDR tox = KB-V1 MDR subline cytotoxicity. KB-V1 MDR cells viability, CellTiter-Glo, 72 h. Potency, µM (highest dose often 46.1 µM), most hits filed as cytotoxic. 3.4% of 400,000 active. AID 1347076; further: nearly all actives have a fitted effect of over 60% in size
#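 KB-V1 cells (P-gp-expressing MDR subline of KB-3-1) in phenol-red-free DMEM with 10% FBS were exposed to library compounds over a concentration series for 72 h at 37 degrees C. Viability read by CellTiter-Glo luminescence; concentration-effect curves fitted after normalization.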
# TDP1 cell noCPT = qHTS for Inhibitors of human tyrosyl-DNA phosphodiesterase 1 (TDP1): qHTS in cells in absence of CPT; DT40 Tdp1-/- hTDP1 cells, no CPT, ATP luminescence, 48 h; Potency, µM (top dose mostly 46.2 µM), for the others: top-dose activity change, negative = growth inhibition, actives largely listed as inhibitors; 15% of 420,000 active; AID 686978, 2013; further: nearly all actives have a fitted effect of over 55% in size
#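 Luminescent ATP content (CellTiter-Glo) served as the growth readout. Knockout chicken DT40 cells expressing human TDP1 were exposed to compounds without camptothecin for a minimum 48 hr at 37 °C.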
# HT1080NT lethal = kills 2HG-producing HT-1080-NT fibrosarcoma cells. Potency, µM (series often up to 46.1 µM), without a hit: at the highest dose activity, negative = less viability, usual class: cytotoxic. AID 686970. HT-1080-NT fibrosarcoma viability, CellTiter-Glo ATP luminescence, 48 h. 1.6% of 360,000 active;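 further: NT is the 2HG producing partner of a matched IDH1 knockdown line; 0% = DMSO-treated cells and -100% = media-only wells without cells; nearly all actives have a fitted effect of over 55% in size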
#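 Fibrosarcoma NT cells, 750 per well in 5% FBS RPMI, were exposed to compound for 48 hours. Viability: CellTiter-Glo luminescence.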
# DT40 TDP1 CPT = growth inhibition of DT40 Tdp1-/-;hTDP1 cells with camptothecin (screen for TDP1 inhibitors); chicken DT40 Tdp1-/-;hTDP1 cells + 20 nM CPT, ATP luminescence, 48 h; Potency, µM (top dose mostly 46.2 µM), for the others: top-dose activity change, negative = growth inhibition, actives largely listed as inhibitors; AID 686979; 12% of 420,000 active; further: nearly all actives have a fitted effect of over 55% in size
#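 Chicken DT40 Tdp1-/- cells complemented with human TDP1, 400 cells/well, exposed to compounds plus 20 nM camptothecin for at least 48 h at 37 C; viability read as ATP content by CellTiter-Glo luminescence.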
# KB-3-1 cytotox = kills parental KB-3-1 adenocarcinoma cells; KB-3-1 viability, CellTiter-Glo ATP luminescence, 72 h; Potency, µM (doses to about 46.1 µM), usual class: cytotoxic; 1.4% of 400,000 active; further: nearly all actives have a fitted effect of over 60% in size
#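 Parental KB-3-1 adenocarcinoma cells in phenol-red-free DMEM with 10% FBS were pin-treated with compounds at several concentrations, incubated 72 h at 37 °C, and viability read by CellTiter-Glo luminescence; concentration-effect curves were fitted after normalization.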
# HT1080 IDH1KD tx = HT-1080 IDH1 knockdown cell toxicity (counter line); HT-1080 IDH1 knockdown viability, ATP luminescence, 48 h; Potency, µM (series often up to 46.1 µM), inactives show at the highest dose activity, negative = toxicity, hits mostly cytotoxic; 2% of 360,000 active;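 further: 0% = DMSO wells and -100% = cell-free medium wells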
#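 Knockdown cells (IDH1KD HT-1080) received compounds 2 h after plating at 750 cells/well and were kept 48 h at 37 °C in 5% FBS RPMI. A CellTiter-Glo luminescence read gave % activity for curve fitting.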
# * hit, by the source's call; i = inactive; ? = inconclusive; / = no result given; ! = not active in a repeat; [ ] = remark or other dose. Rows were chosen to be rich in hits. Some 19% of all compounds tested hit in one or more screens of this group. The call rests on the fitted dose curve; in most records, active means well fitted curve in the direction sought with a large enough effect; inconclusive means small, poorly fitted or top-dose-only effect, or another doubt; inactive means no such curve, though single readings can be large; an effect the other way counts as inactive or inconclusive. Unless noted, on the % scale 0 is the no-effect control and ±100 the full control effect; potency means the concentration at half of the fitted maximal effect.
SMILES,KB-V1 MDR tox,TDP1 cell noCPT,HT1080NT lethal,DT40 TDP1 CPT,KB-3-1 cytotox,HT1080 IDH1KD tx
O=C(/C=C/c1ccccc1)Nc1ccc(Br)cn1,i,2.31µM*,6.51µM*,2.31µM*,5.17µM*,5.17µM*
CCc1nc(N2CCC3(CC2)OCCO3)c2nnn(Cc3ccccc3Cl)c2n1,i,16.4µM*,-0.4%,?,i,-12.3%
COC(=O)c1ccc(NC(=S)NCc2ccco2)cc1,i,-22.4%,-2.6%,-3.8%,i,-15.5%
CS(=O)(=O)c1ccc(C(=O)CN2C(=O)NC3(CCCc4ccccc43)C2=O)cc1 (stereo unspecified),i,4.0%,-0.3%[9.24 µM],-17.4%,i,-3.1%
NC1=NC(=O)/C(=C\c2ccc(-c3ccc(Cl)cc3)o2)S1,?,18.4µM*,-26.4%,?,i,-27.1%
CC1CCN(CC[S-])CC1.O.O.[Cl][Pt],?,1.58µM*,/,1.26µM*,13µM*,/
O=C(COc1cccc2cccnc12)N/N=C/c1cccn1-c1ccc(F)cc1,i,?,2.1%,?,i,-17.6%
COc1ccc(O)c(C(=O)c2cnc3c(c2)c(C)nn3CCO)c1,i,1.8%,4.4%,15.2%,i,8.1%
COc1ccc(S(=O)(=O)NCC(c2ccc3c(c2)OCO3)N2CCN(c3ccccc3)CC2)cc1 (stereo unspecified),i,23.1µM*,-11.6%,?,i,-18.7%
O=C(Cn1ncc(Cl)c(Cl)c1=O)c1ccc(Cl)cc1,?,2.59µM*,14.6µM*,2.91µM*,?,?
COc1cc(/C=N/NC(=O)c2ccc(O)cc2)ccc1OCC(=O)N1CC(C)OC(C)C1 (stereo unspecified),i,-10.1%,-13.2%,-15.0%,i,0.5%
COc1ccc(-c2cc(-c3cc(F)ccc3O)[nH]n2)cc1OC,i,?,-0.2%,?,i,?
CC(C)N(Cc1nc(-c2ccc(Cl)cc2)no1)C(=O)c1ccc(C(C)(C)C)cc1,i,?,/,-26.7%,i,/
O=C(NC1CCCCC1)c1ccc(CSc2nc3cccnc3n2Cc2cccc(F)c2)cc1,?,5.17µM*,/,10.3µM*,?,/
COc1cc2c(cc1OC)-c1cc3nc4ccccc4nc3n1C(C)(C)C2,/,8.41µM*,/,11.9µM*,/,/
O=C1/C(=C\c2ccc(Br)o2)SC(=Nc2ccccc2)N1c1ccccc1,9.2µM*,?,3.8%,-5.8%,i,-0.2%
CC1CC(=O)c2c(cc3c(-c4c(O)cc(O)c5c(O)c6c(cc45)OC(C)CC6=O)c(O)cc(O)c3c2O)O1 (stereo unspecified),?,1.3µM*,4.61µM*,1.03µM*,?,5.17µM*
Cc1ccc(C(=O)CCC(=O)OCC(=O)NNC(=O)c2ccc([N+](=O)[O-])cc2)cc1,i,-16.1%,1.3%,-17.6%,i,-2.6%
Cc1noc(C)c1-c1cc(N(C)C)ncn1,/,23.1µM*,/,?,/,/
C=CCNC(=O)C(=O)NCC(c1ccc2c(c1)OCO2)N1CCN(c2ccc(F)cc2)CC1 (stereo unspecified),i,?,-1.2%,16.4µM*,i,-12.7%
Clc1ccccc1-c1cnc2sc(NCc3ccc4c(c3)OCO4)nn12,i,14.6µM*,?,?,i,?
CC(C)(C)c1ccc(-c2nnc3sc(-c4ccncc4)nn23)cc1,i,?,-6.7%,12.6µM*,i,6.4%
O=C(COc1ccc(F)cc1)N/N=C/c1cccc2cccnc12,i,16.4µM*,-29.5%,20.6µM*,i,?
CCOC(=O)c1ccc(NC(=O)c2ccc(NS(C)(=O)=O)cc2)cc1,?,?,?,?,i,-22.0%

# Screening data from PubChem.
